Values joined by “and” are separate entries in the source; they are usually repeats but may differ in a detail not shown here. Equal entries are not always repeated. The panel holds about 79,000 compounds, 15% with a hit somewhere; the sample as a whole holds those more often. The source holds several records for some structures; these can differ, active in one and inactive in another. Active and inactive are the calls of the source. Cut-off read from the data, not from the text of the source: active = growth inhibition above about 70%; inactive = the rest.
Experiments:
[1] = NCI Yeast Anticancer Drug Screen. Data for the rad52 strain (AID 147);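 note: 0% = growth of vehicle-treated control cultures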; settings: S. cerevisiae rad52 mutant growth inhibition, stronger effect = higher value
Procedure, shortened: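 Read-out: growth inhibition versus vehicle-treated controls. Cells were a DNA repair-deficient yeast strain treated with compounds.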

[2] = NCI Yeast Anticancer Drug Screen. Data for the wt1 strain (AID 149);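 note: 0% = growth of vehicle-treated wt1 cultures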; settings: S. cerevisiae wt1 strain (SPY 50644) growth inhibition, stronger effect = higher value
Procedure, shortened: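 Yeast wt1 strain exposed to compounds; growth inhibition measured relative to vehicle-treated controls.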

[3] = NCI Yeast Anticancer Drug Screen. Data for the rad50EPP+ strain (AID 151);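 note: 0% = growth of vehicle-treated control cultures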; settings: S. cerevisiae rad50 mutant strain, stronger effect = higher value
Procedure, shortened: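 Growth inhibition read against vehicle controls in rad50EPP+ yeast, a strain altered in DNA damage repair, after compound exposure.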

[4] = NCI Yeast Anticancer Drug Screen. Data for the mgt1 strain (AID 153); settings: S. cerevisiae mgt1 mutant growth inhibition, stronger effect = higher value
Procedure, shortened: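 mgt1 yeast grown with test compound; read-out is growth inhibition versus vehicle-treated cultures.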

[5] = NCI Yeast Anticancer Drug Screen. Data for the rad50 strain (AID 155);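 note: 0% = growth of vehicle-only cultures of the same strain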; settings: S. cerevisiae rad50 strain growth inhibition, stronger effect = higher value
Procedure, shortened: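 Yeast carrying a defined DNA repair defect were exposed to test compounds, and growth was compared with vehicle-treated controls to give percent inhibition.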

[6] = NCI Yeast Anticancer Drug Screen. Data for the mec2-1 strain (AID 157); settings: S. cerevisiae mec2-1 strain, stronger effect = higher value
Procedure, shortened: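 Yeast mec2-1 mutant treated with compound. Readout: growth inhibition vs vehicle controls.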

[7] = NCI Yeast Anticancer Drug Screen. Data for the rad14 strain (AID 159);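 note: 0% = growth of vehicle-treated control cultures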; settings: S. cerevisiae rad14 strain growth inhibition, stronger effect = higher value
Procedure, shortened: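 Yeast cells carrying a defined DNA-repair defect were exposed to compounds, and growth inhibition was calculated relative to vehicle-treated control cultures.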

[8] = NCI Yeast Anticancer Drug Screen. Data for the sgs1 mgt1 strain (AID 161);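 note: 0% = growth of cultures given vehicle only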; settings: S. cerevisiae sgs1 mgt1 strain, stronger effect = higher value
Procedure, shortened: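 Mutant yeast exposed to compound; growth scored against vehicle-only wells.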

[9] = NCI Yeast Anticancer Drug Screen. Data for the CLN2oe strain (AID 163);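 note: 0% = growth of vehicle-only control cultures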; settings: S. cerevisiae CLN2oe strain, stronger effect = higher value
Procedure, shortened: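 Read-out: yeast growth inhibition, expressed relative to vehicle-only controls. The strain bears an engineered cell-cycle alteration.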

[10] = NCI Yeast Anticancer Drug Screen. Data for the cln2 rad14 strain (AID 165);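 note: 0% = growth equal to vehicle treated cultures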; settings: S. cerevisiae cln2 rad14 strain, stronger effect = higher value
Procedure, shortened: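 cln2 rad14 yeast strain; compound exposure; growth inhibition read vs vehicle controls.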

[11] = NCI Yeast Anticancer Drug Screen. Data for the bub3 strain (AID 167); settings: S. cerevisiae bub3 mutant strain, stronger effect = higher value
Procedure, shortened: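 Compounds were applied to a genetically altered yeast strain carrying a cell-cycle control defect. Growth inhibition was scored against vehicle-treated controls.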

[12] = NCI Yeast Anticancer Drug Screen. Data for the wt2 strain (AID 169);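 note: 0% = growth of vehicle-treated yeast cultures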; settings: S. cerevisiae wt2 strain growth inhibition, stronger effect = higher value
Procedure, shortened: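 Read-out: growth inhibition versus vehicle-treated control cultures after compound exposure of the yeast strain.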

[13] = NCI Yeast Anticancer Drug Screen. Data for the mlh1 strain (AID 171);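 note: 0% = growth of vehicle-treated control cultures of the same strain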; settings: S. cerevisiae mlh1 strain growth inhibition, stronger effect = higher value
Procedure, shortened: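 Read-out: growth inhibition versus vehicle controls. Strain: engineered yeast with a defined DNA repair or cell cycle defect, compound-treated.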

[14] = NCI Yeast Anticancer Drug Screen. Data for the sgs1 strain (AID 173);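 note: 0% = growth of vehicle-only control cultures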; settings: S. cerevisiae sgs1 mutant, stronger effect = higher value
Procedure, shortened: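 Read-out: yeast growth inhibition relative to vehicle controls, following compound exposure of a strain with a defined DNA repair/cell cycle alteration.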

[15] = NCI Yeast Anticancer Drug Screen. Data for the mlh1 rad18 strain (AID 175); settings: S. cerevisiae mlh1 rad18 strain growth inhibition, stronger effect = higher value
Procedure, shortened: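 Yeast w/ defined DNA-repair lesions; compound exposure; growth vs vehicle controls → % inhibition.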

[16] = NCI Yeast Anticancer Drug Screen. Data for the rad18 strain (AID 177); settings: S. cerevisiae rad18 mutant growth inhibition, stronger effect = higher value
Procedure, shortened: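 Readout: growth inhibition vs vehicle controls. Cells: genetically altered yeast strain, DNA repair defect.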

[17] = at 5.0 µM (retest, dose inferred, filed as 0.5)
[18] = at 50.0 µM (retest, dose inferred, filed as 5.0)

Measured: growth inhibition

COC(=O)/C=C(/CC(=O)OC)C(=O)OC
active: [8]; [17] 90% | [10]; at 50.0 µM 77.8%
inactive: [1]; at 1.2 µM 0% | [1]; at 3.7 µM -1% | [1]; at 11.0 µM -1% | [1]; at 33.0 µM -1% | [1]; at 100.0 µM -2% | [2]; at 1.2 µM -2% | [2]; at 3.7 µM 0% | [2]; at 11.0 µM -1% | [2]; at 33.0 µM -3% | [2]; at 100.0 µM -3% | [3]; at 1.2 µM 2% | [3]; at 3.7 µM -2% | [3]; at 11.0 µM -1% | [3]; at 33.0 µM -1% | [3]; at 100.0 µM -3% | [4]; at 1.2 µM -3% | [4]; at 3.7 µM 0% | [4]; at 11.0 µM 0% | [4]; at 33.0 µM 0% | [4]; at 100.0 µM -3% | [5]; at 1.2 µM 0% | [5]; at 3.7 µM -44% | [5]; [17] 59% | [5]; at 11.0 µM 4% | [5]; at 33.0 µM -4% | [5]; [18] 3% | [5]; at 50.0 µM 16.6% | [5]; at 100.0 µM -4% | [6]; at 1.2 µM -1% | [6]; at 3.7 µM -3% | [6]; [17] 12% | [6]; at 11.0 µM 1% | [6]; at 33.0 µM 0% | [6]; [18] 6% | [6]; at 50.0 µM 9.4% | [6]; at 100.0 µM -3% | [7]; at 1.2 µM 0% | [7]; at 3.7 µM 1% | [7]; at 11.0 µM 2% | [7]; at 33.0 µM 3% | [7]; at 100.0 µM -1% | [8]; [18] 15% | [8]; at 50.0 µM -8.4% | [9]; at 1.2 µM 0% | [9]; at 3.7 µM -4% | [9]; at 11.0 µM 0% | [9]; at 33.0 µM -2% | [9]; at 100.0 µM -2% | [10]; [17] 15% | [10]; [18] -1% | [11]; at 1.2 µM -4% | [11]; at 3.7 µM -3% | [11]; [17] 9% | [11]; at 11.0 µM -2% | [11]; at 33.0 µM -2% | [11]; [18] 15% | [11]; at 50.0 µM -15.2% | [11]; at 100.0 µM -1% | [12]; at 1.2 µM -3% | [12]; at 3.7 µM 8% | [12]; at 11.0 µM 0% | [12]; at 33.0 µM -1% | [12]; at 100.0 µM -1% | [13]; at 1.2 µM -2% | [13]; at 3.7 µM -1% | [13]; at 11.0 µM 0% | [13]; at 33.0 µM 0% | [13]; at 100.0 µM -2% | [14]; at 1.2 µM 0% | [14]; at 3.7 µM 1% | [14]; at 11.0 µM 3% | [14]; at 33.0 µM 2% | [14]; at 100.0 µM 3% | [15]; [17] 33% | [15]; [18] 1% | [15]; at 50.0 µM 10.8% | [16]; at 1.2 µM 3% | [16]; at 3.7 µM 2% | [16]; at 11.0 µM 1% | [16]; at 33.0 µM 1% | [16]; at 100.0 µM -4%

Cc1cc(-c2cc(C)c(O)c(C(C)(C)C)c2)cc(C(C)(C)C)c1O
45% (inactive) and 90% (active): [8]; [18]
77.8% (active) and 65.8% (inactive): [10]; at 50.0 µM
active: [1]; at 100.0 µM 75% | [2]; at 100.0 µM 70% | [5]; [18] 98% and 74% | [5]; at 50.0 µM 70.5% and 77.3% | [5]; at 100.0 µM 72% | [6]; [18] 98% and 91% | [7]; at 100.0 µM 72% | [9]; at 100.0 µM 73% | [10]; [18] 81% and 91% | [15]; [18] 99% and 92% | [15]; at 50.0 µM 70.5% and 84.8% | [16]; at 100.0 µM 74%
52% (inactive) and 93% (active): [11]; [18]
inactive: [1]; at 1.2 µM -37% | [1]; at 3.7 µM -34% | [1]; at 11.0 µM -17% | [1]; at 33.0 µM 48% | [2]; at 1.2 µM -52% | [2]; at 3.7 µM -49% | [2]; at 11.0 µM -44% | [2]; at 33.0 µM 6% | [3]; at 1.2 µM -35% | [3]; at 3.7 µM -31% | [3]; at 11.0 µM -29% | [3]; at 33.0 µM -25% | [3]; at 100.0 µM -4% | [4]; at 1.2 µM -49% | [4]; at 3.7 µM -51% | [4]; at 11.0 µM -49% | [4]; at 33.0 µM -16% | [4]; at 100.0 µM 57% | [5]; at 1.2 µM -2% | [5]; at 3.7 µM -4% | [5]; [17] 43% and 15% | [5]; at 11.0 µM 11% | [5]; at 33.0 µM 52% | [6]; at 1.2 µM -30% | [6]; at 3.7 µM -23% | [6]; [17] 51% and -6% | [6]; at 11.0 µM -10% | [6]; at 33.0 µM -2% | [6]; at 50.0 µM 65.3% and 61.5% | [6]; at 100.0 µM 55% | [7]; at 1.2 µM -16% | [7]; at 3.7 µM -10% | [7]; at 11.0 µM -23% | [7]; at 33.0 µM 25% | [8]; [17] 10% and 18% | [9]; at 1.2 µM -51% | [9]; at 3.7 µM -62% | [9]; at 11.0 µM -42% | [9]; at 33.0 µM 15% | [10]; [17] 52% and -17% | [11]; at 1.2 µM -6% | [11]; at 3.7 µM 5% | [11]; [17] 43% and 5% | [11]; at 11.0 µM 24% | [11]; at 33.0 µM 40% | [11]; at 100.0 µM 65% | [12]; at 1.2 µM -32% | [12]; at 3.7 µM -18% | [12]; at 11.0 µM -17% | [12]; at 33.0 µM 4% | [12]; at 100.0 µM 66% | [13]; at 1.2 µM -44% | [13]; at 3.7 µM -31% | [13]; at 11.0 µM -28% | [13]; at 33.0 µM 9% | [13]; at 100.0 µM 65% | [14]; at 1.2 µM -20% | [14]; at 3.7 µM -8% | [14]; at 11.0 µM -6% | [14]; at 33.0 µM 30% | [14]; at 100.0 µM 59% | [15]; [17] 46% and 3% | [16]; at 1.2 µM -42% | [16]; at 3.7 µM -36% | [16]; at 11.0 µM -26% | [16]; at 33.0 µM 29%
66.3% (inactive) and 80.8% (active): [8]; at 50.0 µM
70.2% (active) and 37.4% (inactive): [11]; at 50.0 µM

Source: PubChem BioAssay (NCI)
